SMILES strings stand for the structures. About 83,000 compounds went through this panel and 20% of them were active in at least one assay; those are over-represented in the sample as a whole.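 Single-dose data. Exposure time 48 hours. Values below 10 considered active.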 A number with no mark means an inactive call. Calls of active or inactive are those of the source.

Holding throughout (assay): NCI-60 one-dose screen, 48 h (100 = growth as untreated, 0 = no growth, -100 = all killed)
Holding throughout (conditions): 10 µM unless noted

Assay [1] relates to DU-145 prostate.
For assay [2], the system named is K-562 leukemia.
Assay [3] relates to MALME-3M melanoma.
In assay [4] the test system is MDA-MB-231 breast.
For assay [5], the system named is RXF 393 renal.
In assay [6] the test system is SF-268 CNS.
Assay [7] has as its system SF-295 CNS.
Assay [8] has as its system SF-539 CNS.
In assay [9] the test system is UACC-257 melanoma.
Assay [10] relates to M14 melanoma.
The test system of assay [11] is HCT-15 colon.
Assay [12] deals with SNB-75 CNS.
Assay [13] has as its system SNB-19 CNS.
Assay [14] deals with U251 CNS.
Assay [15] has as its system PC-3 prostate.
For assay [16], the system named is SK-MEL-5 melanoma.
Assay [17] has as its system UACC-62 melanoma.
The subject of assay [18] is LOX IMVI melanoma.
For assay [19], the system named is SK-MEL-28 melanoma.

For the compound `O=C(CCl)Nc1ccc(NC(=O)c2cc(Cl)ccc2O)c(Cl)c1`, the growth in assay [1] is 95.2%; in assay [2], 32.8%; in [3] it was 81.8%; in assay [4], 87.6%; in [5], 87.4%; in assay [6], 85%. In addition, the growth in [7] is 83.6%; in assay [8], 73.1%; in assay [9] it was 89.9%; in [10] it was 76.6%; in assay [11], 25.9%; in assay [12], 77.1%. The growth in assay [13] was 80%; in assay [14], 42.8%; in assay [15] it was 87.1%; in [16] it was 57.8%; in assay [17] it was 56.4%; in assay [18], -88.1% (active). Further, in assay [19], the growth is 88.5%.

Take `O=C1[C@@H]2Cc3c([nH]c4ccccc34)[C@H](c3ccc(Cl)cc3)N2C(=O)CN1C1CCN(Cc2ccccc2)CC1`: the growth is 56.1% in [1]; 9.57% (active) in assay [2]; 74.5% in assay [3]; 68.6% in assay [4]; 57.6% in assay [5]; 50.5% in assay [6]. In addition, the growth in [7] is 70.6%; in assay [8] it was 77.6%; in [9], 61.4%; in [10], 27.9%; in [11], 35%; in [12] it was 43.8%. In addition, the growth is 66% in [13]; 56.5% in [14]; 38.8% in assay [15]; 62.3% in assay [16]; 75.4% in assay [17]; 20.7% in assay [18]. Moreover, the growth in [19] was 77.8%.

On to `O=C(/C=C/c1cc(Cl)ccc1Cl)Nc1ncc(Cc2ccc(Cl)cc2)s1`, for which the growth was 14.8% in [1]; 9.62% (active) in assay [2]; 49% in [3]; 6.75% (active) in [4]; 33.7% in [5]; 34.7% in assay [6]. The growth in assay [7] was -2.3% (active); in [8] it was -22.6% (active); in assay [9], 49.1%; in assay [10], 5.98% (active); in [11], 7.86% (active); in assay [12], 0.161% (active). The growth was 19.1% in assay [13]; 2.48% (active) in assay [14]; 27.3% in assay [15]; 5.45% (active) in [16]; 29.1% in [17]; -37.3% (active) in assay [18]. The growth in assay [19] was 52.6%.

Take `CCc1nnc(NC(=O)c2cc(-c3ccc(Cl)cc3Cl)oc2C)s1`: the growth in [1] was 93.5%; in assay [2] it was 86%; in assay [3], 88.3%; in assay [4], 91.5%; in assay [5], 109%; in assay [6], 89.3%. The growth was 94.2% in [7]; 92.4% in assay [8]; 103% in assay [9]; 93.3% in assay [10]; 70.5% in assay [11]; 94% in assay [12]. In addition, the growth was 79.7% in [13]; 29.5% in assay [14]; 82.7% in assay [15]; 97.8% in assay [16]; 73.2% in assay [17]; 74.4% in assay [18]. Further, the growth in [19] was 102%.

Turning to `CN1CC[C@@H]2[C@@]3(C)CC[C@H](O)C(C)(C)[C@@H]3CC[C@@]2(C)[C@]2(C)CC[C@@]3(CO)CCC(C)(C)C[C@@H]3C12` (stereo not given in full), the growth in [1] was 103%; in [2] it was 21.5%; in assay [3] it was 84.3%; in [4], 85%; in assay [5] it was 77.2%; in assay [6] it was 96.7%. Also, the growth in [7] is 104%; in assay [8], 74.9%; in [9] it was 49.1%; in [10] it was 58.6%; in assay [11] it was 72.7%; in [12], 87.7%. Besides, the growth was 94.5% in assay [13]; 73.9% in [14]; 79.6% in assay [15]; 95.6% in assay [16]; 93% in [17]; 88% in assay [19].

For the compound `CC(=O)Nc1ccccc1-c1nc2ccccc2s1`, the growth was 110% in [1]; 113% in assay [2]; 106% in assay [3]; 99.2% in assay [4]; 103% in assay [5]; 101% in [6]. The growth was 103% in assay [7]; 100% in [8]; 107% in assay [9]; 103% in [10]; 96.7% in assay [11]; 69.8% in assay [12]. The growth in assay [13] is 94.6%; in assay [14], 108%; in assay [15], 102%; in [16], 99%; in [17] it was 94.3%; in [18], 97.3%. In addition, in assay [19], the growth was 112%.

With `N#Cc1cccc(-c2cc(-c3ccc4c(c3)OCCO4)[nH]n2)c1`, the growth in assay [1] is 34.7%; in assay [2] it was 13.6%; in [3] it was 36.1%; in assay [4] it was 42%; in assay [5] it was 32.4%; in assay [6], 61%. The growth was 27.1% in assay [7]; 25% in assay [8]; 71.1% in [9]; 7.59% (active) in assay [10]; 23.2% in assay [11]; 10.6% in assay [12]. The growth in assay [13] was 36.6%; in [14] it was 30.2%; in assay [15] it was 39.7%; in assay [16], 12.1%; in assay [17], 41.7%; in assay [18] it was 46%. Also, the growth in [19] is 55.9%.

As for `CN1CCN(CC#CCn2c3c(c4ccccc42)C[C@]2(C)[C@H]4CC=C5[C@@H]6CC(C)(C)CC[C@]6(C(=O)N6CCOCC6)CC[C@@]5(C)[C@]4(C)CC[C@H]2C3(C)C)CC1`, the growth in assay [1] is 64.8%; in [2], -23% (active); in assay [3] it was 83.3%; in assay [4], 43.1%; in [5], 68.4%; in assay [6], 83.5%. For the same compound, the growth in assay [7] was 99.3%; in assay [8], 73.9%; in assay [9], 102%; in assay [10], 87.7%; in assay [11] it was 28.4%; in assay [12], 88.9%. The growth in [13] is 83%; in assay [14], 43.4%; in assay [15] it was 56.7%; in [16], 95.7%; in [17], 103%; in [19] it was 92.1%.

The values are drawn from PubChem BioAssay (NCI).
